This is an account of results in PubChem BioAssay (NCATS).

Values joined by “and” are separate entries in the source; they are usually repeats but may differ in a detail not shown here. Equal entries are not always repeated. Values without a mark were called inactive. Records with an inconclusive call do not appear. Active and inactive are the calls of the source. Unless noted, the call rests on the fitted dose curve; in most records, active means well fitted curve in the direction sought with a large enough effect; inconclusive means small, poorly fitted or top-dose-only effect, or another doubt; inactive means no such curve, though single readings can be large; an effect the other way counts as inactive or inconclusive.

The nature of assay [1]: Drug repurposing screens with cells derived from glioblastoma tumor samples (AID 1345199). Further: nearly all actives have a fitted effect of over 40% in size. Further: potency means the concentration at half of the fitted maximal effect. On activity, negative = cell killing: on the % scale 0 is the no-effect control and ±100 the full control effect. To be noted: GBM patient neurospheres viability, ATP luminescence, 48 h. In outline: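 Four patient lines of CD133+ GBM neurospheres were screened at several concentrations; hits were retested in those lines plus three slower-growing GBM lines, using 48-hour treatment and ATP-based viability.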

The test system of assay [2] is PA-1. Kind of assay: Primary qHTS to identify gynecologic anti-cancer compounds using libraries of approved drugs and bioactive compounds (AID 1345084). Further: potency means the concentration at half of the fitted maximal effect; nearly all actives have a fitted effect of over 55% in size. To be noted: Gynecologic cancer cell panel viability, ATPlite luminescence, 48 h; series mostly up to 57.5 µM. The method in brief: (§1)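 Five-point cytotoxicity, 48 h drug exposure at 37 C, 5% CO2, on cells seeded 16 h beforehand. ATP content read by ATPlite luminescence.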
On the technique in general: In qHTS, concentration-response curves come from the screen itself.

Assay [3] is described as follows: qHTS assay to identify inhibitors of the type 1 interferon - major histocompatibility complex class I in skeletal muscle: Counter screen cell viability and HiBit confirmation (AID 1347412). Further: potency means the concentration at half of the fitted maximal effect. On activity change, negative = inhibition: on the % scale 0 is the no-effect control and ±100 the full control effect. On all read-outs here: nearly all actives have a fitted effect of over 60% in size. To be noted: iHSKM muscle cells + IFN-b, HiBiT or CellTiter-Glo, 24 h; for activity change, negative = inhibition: at 45.9 µM (top of the series). The method in brief:
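Human myoblast knock-in line, 4.0 ng/ml IFN-beta stimulation, 24 h compound treatment. Endpoints: HiBiT lytic luminescence (HLA-B level) and CellTiter Glo (ATP). Dosing 12 concentrations, 3-fold steps, 46 uM highest final.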

Assay [4] addresses Nuclear receptor subfamily 1 group I member 2 (Rattus norvegicus) (UniProt Q9R1A7). Kind of assay: qHTS assay for small molecule activators of the rat pregnane X receptor (rPXR) signaling pathway (AID 651751; call rule not given here; further: 0% is about no effect). To be noted: rPXR reporter cells, luciferase (One-Glo), 24 h.
Assay [5] concerns HeLa. Put plainly: Primary qHTS to identify gynecologic anti-cancer compounds using libraries of approved drugs and bioactive compounds (AID 1345084). Further: potency means the concentration at half of the fitted maximal effect; nearly all actives have a fitted effect of over 55% in size. To be noted: Gynecologic cancer cell panel viability, ATPlite luminescence, 48 h; series mostly up to 57.5 µM. The method in brief: as §1
In assay [6] the test system is Hek293T. Described as above. To be noted: Gynecologic cancer cell panel viability, ATPlite luminescence, 48 h, control line for the selectivity index; series mostly up to 57.5 µM. In outline:
as §1
For orientation: Cellular ATP, detected with luciferase, serves as a proxy for viable cell number.

Assay [7] deals with JEG-3. The assay is described as above. To be noted: Gynecologic cancer cell panel viability, ATPlite luminescence, 48 h; series mostly up to 57.5 µM. The method in brief:
as §1

Assay [8] relates to OV90. Described as above. To be noted: Gynecologic cancer cell panel viability, ATPlite luminescence, 48 h; series mostly up to 57.5 µM. The method in brief: as §1
The test system of assay [9] is Tov-21-G. Described as above. To be noted: Gynecologic cancer cell panel viability, ATPlite luminescence, 48 h; series mostly up to 57.5 µM. The method in brief: as §1
Where [10] appears, read: at 45.9 µM (top of the series), tumour line B.
The mark [11] stands for this setting: at 45.9 µM (top of the series), tumour line D.
Where [12] appears, read: at 46 µM (top of the series), tumour line A.
Setting [13] is: at 46.1 µM (top of the series), tumour line C.

Sequence of Nuclear receptor subfamily 1 group I member 2 (Rattus norvegicus) (Q9R1A7 whole entry, looked up): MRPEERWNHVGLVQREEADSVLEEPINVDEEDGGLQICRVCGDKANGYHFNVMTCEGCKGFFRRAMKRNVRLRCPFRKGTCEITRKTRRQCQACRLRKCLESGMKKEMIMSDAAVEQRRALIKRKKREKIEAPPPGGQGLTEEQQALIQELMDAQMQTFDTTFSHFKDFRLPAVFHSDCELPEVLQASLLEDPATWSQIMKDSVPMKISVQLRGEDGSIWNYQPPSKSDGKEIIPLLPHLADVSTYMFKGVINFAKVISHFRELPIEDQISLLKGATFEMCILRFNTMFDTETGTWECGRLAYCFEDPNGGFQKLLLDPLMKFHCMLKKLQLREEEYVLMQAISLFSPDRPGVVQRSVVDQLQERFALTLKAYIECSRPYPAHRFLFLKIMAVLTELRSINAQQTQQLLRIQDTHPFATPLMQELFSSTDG

Consider `C[N+]1(C)[C@@H]2CC(OC(=O)[C@H](CO)c3ccccc3)C[C@H]1[C@H]1O[C@@H]12` (stereo not given in full), for which the activity, negative = cell killing is -9.31% in [1] (setting [10]), -20.1% in assay [1] (setting [11]), -28.4% in assay [1] (setting [12]) and -22.8% in assay [1] (setting [13]).
As for `CN1[C@@H]2CCC[C@@H]1CC(NC(=O)c1nn(C)c3ccccc13)C2` (stereo not given in full), the activity, negative = cell killing is 0.357% in assay [1] (setting [10]), 2.65% in assay [1] (setting [11]) and -11.6% in assay [1] (setting [13]). In addition, the Potency in assay [1] (tumour line A) was 12.6 µM (active).
Take `COc1cc2c(cc1OC)CN(CCc1ccc(NC(=O)c3cc(OC)c(OC)cc3NC(=O)c3cnc4ccccc4c3)cc1)CC2`: in assay [2], the Potency was 11.2 µM (active).
`COc1ccc(Cc2nccc3cc(OC)c(OC)cc23)cc1OC`: the activity change, negative = inhibition in assay [3] (HiBiT) is -26.2%; in assay [3] (Viability) it was -0.43%.
On to `O=c1c(O)c(-c2ccc(O)cc2)oc2cc(O)cc(O)c12`, for which, in assay [4], the max response is 0.424% and -1.67%.
Take `Cc1ccc(C(=O)Nc2cccc(C(F)(F)F)c2)cc1Nc1nc(-c2cccnc2)nc2c1cnn2C`: the activity change, negative = inhibition is -9.48% in [3] (HiBiT) and -7.92% in assay [3] (Viability).
For `COc1ncc(-c2ccc3nccc(-c4ccnnc4)c3c2)cc1NS(=O)(=O)c1ccc(F)cc1F`, the Potency in [5] is 0.631 µM (active); in [6] it was 0.1 µM (active); in assay [7], 25.1 µM (active); in assay [8], 3.55 µM (active); in assay [2] it was 0.355 µM (active); in assay [9] it was 12.6 µM (active).
With `CC(C(=O)O)c1ccc(-c2ccccc2)c(F)c1` (stereo not given), the activity, negative = cell killing is -24.7% in [1] (at 20 µM (top of the series), tumour line C); -12.6% in [1] (at 21.2 µM (top of the series), tumour line B); -11% in assay [1] (at 21.2 µM (top of the series), tumour line D); -20.3% in [1] (at 21.3 µM (top of the series), tumour line A).
As to `O=C1C(Cl)=C(NCCN2CCOCC2)C(=O)c2ncccc21`, the Potency in assay [3] (HiBiT) and in assay [3] (Viability) was 5.57 µM (active) throughout.
As for `N#C[C@H]1C[C@H]2C[C@@H]2N1C(=O)[C@@H](N)C12CC3CC(CC(O)(C3)C1)C2`, the activity, negative = cell killing in assay [1] (setting [10]) was -2.78%; in [1] (setting [11]), -16.4%; in assay [1] (setting [12]), -21.1%; in assay [1] (setting [13]), 4.9%.
